This is an account of results in PubChem BioAssay AID1946 (Johns Hopkins Ion Channel Center, 2009).

Screen size: about 2,400 compounds; about 180 (7.5%) were called active. Only a selection was taken, and actives are over-represented in it overall. A number with no mark means an inactive call.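 The calls were made as follows: active = readout below zero, meaning a drop past 3 SD under the dofetilide-free negative control mean; inactive = the rest.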

The target of this experiment is Potassium voltage-gated channel subfamily KQT member 2 (Rattus norvegicus) (UniProt O88943). Kind of experiment: rat KCNQ2 channel inhibition by compounds alone, confirmation, counter-screen for hERG block protector project, cell-based, CHO, FluxOR thallium flux (AID 1946). To be noted: CHO-KCNQ2 cells, FluxOR thallium flux fluorescence; at 10 µM; stronger effect = lower value; zero marks the 3-SD hit cutoff. Background: The purpose of a counterscreen is to sort out artefacts and off-target activity.
Chain of Potassium voltage-gated channel subfamily KQT member 2 (Rattus norvegicus) (O88943 whole entry, looked up): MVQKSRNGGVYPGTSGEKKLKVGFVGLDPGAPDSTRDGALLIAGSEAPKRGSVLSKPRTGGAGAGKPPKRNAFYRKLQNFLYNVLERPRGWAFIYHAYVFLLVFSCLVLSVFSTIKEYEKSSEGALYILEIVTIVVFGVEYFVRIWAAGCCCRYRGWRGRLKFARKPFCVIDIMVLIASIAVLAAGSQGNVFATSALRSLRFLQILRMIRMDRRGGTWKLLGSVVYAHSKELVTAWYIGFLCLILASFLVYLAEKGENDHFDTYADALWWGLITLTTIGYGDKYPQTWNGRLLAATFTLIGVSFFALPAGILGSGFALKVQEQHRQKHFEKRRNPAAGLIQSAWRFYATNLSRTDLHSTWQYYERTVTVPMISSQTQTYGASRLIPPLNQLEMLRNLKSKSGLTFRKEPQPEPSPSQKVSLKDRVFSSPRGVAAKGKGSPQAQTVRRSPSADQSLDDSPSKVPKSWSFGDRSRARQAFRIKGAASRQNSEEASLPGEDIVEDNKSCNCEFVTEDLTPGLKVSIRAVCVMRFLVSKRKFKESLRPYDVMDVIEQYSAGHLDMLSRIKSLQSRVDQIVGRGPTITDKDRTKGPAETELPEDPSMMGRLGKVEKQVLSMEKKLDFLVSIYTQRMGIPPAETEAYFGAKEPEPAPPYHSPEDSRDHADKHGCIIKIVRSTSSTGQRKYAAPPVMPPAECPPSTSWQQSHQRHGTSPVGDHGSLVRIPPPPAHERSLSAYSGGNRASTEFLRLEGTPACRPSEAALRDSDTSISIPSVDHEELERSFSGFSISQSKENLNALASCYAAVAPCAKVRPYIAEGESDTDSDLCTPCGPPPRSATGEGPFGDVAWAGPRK
With `O=C(NC(=S)N1CCc2ccccc21)c1ccccc1Br`, the activity change vs negative control was 126%.

Consider `Nc1nc2c(s1)CCc1c-2cnn1-c1ccccc1`, for which the activity change vs negative control is -0.2% (active).

`Cc1ccc(-n2nc3ccc(N)cc3n2)c(C)c1`: the activity change vs negative control was -14.5% (active).

Take `O=C(COc1ccc(C(=O)c2ccccc2)cc1)Nc1cccnc1`: the activity change vs negative control is -20.5% (active).

Consider `Cc1c(-c2ccn[nH]2)cc(NC(=O)c2ccc(Cl)cc2)c(=O)n1N`, for which the activity change vs negative control is -0.8% (active).

Turning to `COc1ccccc1C(=O)NNC(=O)C(=O)Nc1ccc(C)cc1`, the activity change vs negative control was 162%.

On to `COc1ccc(OC)c(S(=O)(=O)Nc2ccc(O)c3ccccc23)c1`, for which the activity change vs negative control was 1.4%.

On to `CC1CCc2sc(-c3n[nH]c(=S)o3)cc2C1` (stereo not given), for which the activity change vs negative control is 35.3%.

`CC(CCc1ccccc1)NC(=S)NC(=O)c1ccco1` (stereo not given): the activity change vs negative control was 43%.

`CCC1=NN(C(=O)c2ccc(Cl)cc2)C(O)(c2ccccc2)C1` (stereo not given): the activity change vs negative control was -0.9% (active).

For `CN(C)c1oc(-c2ccccc2[N+](=O)[O-])nc1C#N`, the activity change vs negative control was 16.4%.

Take `CCCN(C(=O)c1ccco1)c1nnc(-c2ccncc2)s1`: the activity change vs negative control is 7.1%.

Regarding `O=C(Nc1cccnc1)c1ccc(COc2ccccc2Br)o1`, the activity change vs negative control is 7.9%.

In the case of `CCCOc1ccc(-c2c(C(=O)N/N=C/c3ccccc3OCC)nnn2-c2nonc2N)cc1`, the activity change vs negative control is 11.7%.

For the molecule `Cc1ccccc1Cn1nc(C)c(NC(=O)c2ccccc2)c1C`, the activity change vs negative control was 73%.

`COc1ccccc1Cn1c(=S)[nH]c2ccc(Br)cc2c1=O`: the activity change vs negative control was 7.2%.

With `Cc1nc(SCC(=O)NCC2CCCO2)c2c3c(sc2n1)CCCC3` (stereo not given), the activity change vs negative control was 32.5%.

Consider `CCOC(=O)N/N=C/C=C/c1ccccc1[N+](=O)[O-]`, for which the activity change vs negative control is 28.8%.

`Cc1ccc(-n2ncc3c2CCCC3NC(=O)c2csnn2)cc1C` (stereo not given): the activity change vs negative control was -1.1% (active).

Turning to `O=C(NC(=S)Nc1ccccc1N1CCCC1)c1ccco1`, the activity change vs negative control was 39%.

As for `O=c1c2cc(Cl)ccc2nc(-c2ccccc2)n1O`, the activity change vs negative control is 56.6%.

Take `COc1cccc2sc(Nc3nnc(-c4ccc(F)cc4)o3)nc12`: the activity change vs negative control is 69.1%.

As for `CCCOc1ccc(OC(=O)c2ccc(Br)o2)cc1`, the activity change vs negative control is 20.9%.

Regarding `COC(=O)Cn1c(=O)c(=O)n(CC(=O)OC)c2ccccc21`, the activity change vs negative control is -3.8% (active).

Turning to `Cc1cc(C)c2nc(NC(=O)C3CCCO3)sc2c1` (stereo not given), the activity change vs negative control is -2.4% (active).

In the case of `CCOC(=O)C1CCN(C(=O)COC(=O)c2nn(C)c(=O)c3ccccc23)CC1`, the activity change vs negative control was 8.5%.

In the case of `Cc1ccc(CN2CCN(CC(=O)NC(C)c3ccc4c(c3)OCCO4)C2=O)cc1` (stereo not given), the activity change vs negative control is 38.3%.

In the case of `Cc1cc(C)cc(OCc2nnc(SCC(=O)Nc3ccccc3)o2)c1`, the activity change vs negative control is -2.3% (active).

Regarding `C=CCOc1ccccc1/C=c1\sc2nc(=O)c(C)nn2c1=O`, the activity change vs negative control was 6.3%.

Regarding `CCC1(c2ccc(Cl)cc2)NC(=S)N(c2ccccc2)N1` (stereo not given), the activity change vs negative control was 108%.

As for `CCC(C)c1ccccc1NC(=S)NC(=O)c1ccco1` (stereo not given), the activity change vs negative control was 82%.

As for `COc1ccc(NC(=O)CN2C(=O)S/C(=C/c3cccn3-c3ccc(C(=O)O)cc3)C2=O)cc1`, the activity change vs negative control was 1%.

`Cn1nnnc1SCC(=O)NC1CCCc2ccccc21` (stereo not given): the activity change vs negative control is -7.8% (active).

Regarding `Cc1cccc(/C=N/NC(=O)c2cc(Br)ccc2O)n1`, the activity change vs negative control was 23.8%.

As to `Cc1ccc(NS(=O)(=O)c2cn(C)c(=O)n(C)c2=O)c(C)c1`, the activity change vs negative control is 14.1%.

In the case of `COc1cccc(C=NCCCN=Cc2cccc(OC)c2O)c1O`, the activity change vs negative control is 37.4%.

In the case of `COC(=O)c1c(NC(=S)Nc2ccc(F)cc2[N+](=O)[O-])sc2c1CCCCC2`, the activity change vs negative control is 25.2%.

As for `CON/C=N/C(=S)Nc1ncc(C(F)(F)F)cc1Cl`, the activity change vs negative control is 51.1%.

In the case of `CC(C)OC(=O)c1c(NC(=O)c2ccco2)sc2c1CCCCC2`, the activity change vs negative control is 3.9%.

On to `Cc1cc(=O)oc2cc(OCC(=O)OCC(=O)NC(C)C)ccc12`, for which the activity change vs negative control was 12.7%.

`CNC(=O)CSc1nnc(-c2ccco2)n1-c1ccccc1`: the activity change vs negative control is 7%.

Turning to `CCOC(=O)c1n[nH]n2c1nc(=S)c1ccccc12`, the activity change vs negative control was 77.4%.

Consider `Cc1ccc(NC(=O)CSc2nnc(-c3cccnc3)n2-c2ccc(C)cc2)cc1`, for which the activity change vs negative control was 12.3%.

In the case of `C/C(=N/NC(=O)c1cc2ccccc2cc1O)c1ccco1`, the activity change vs negative control was 87.3%.

`O=C(NCC1CCCO1)c1ccc2c(=O)n(Cc3ccco3)c(SCC(=O)N3CCCC3)nc2c1` (stereo not given): the activity change vs negative control is 32.7%.

For the molecule `COc1ccc(NC(=O)CSCC(=O)Oc2c(OC)cccc2OC)cc1`, the activity change vs negative control was -7.6% (active).

`COc1ccc(C(=O)CC(=O)C(=O)Nc2ccccc2Cl)cc1`: the activity change vs negative control is 73.9%.

For the molecule `COc1cc(OC)cc(C(=O)NNC(=O)C(=O)Nc2cc(OC)c(Cl)cc2OC)c1`, the activity change vs negative control was 71%.

As for `COc1ccccc1C(=O)Nc1ccc(C(=O)N2CCCC2)cc1`, the activity change vs negative control was 14.7%.

With `Cc1cc(C)c(C(=O)c2ccc(C(=O)N3CCCCC3)cc2)c(C)c1`, the activity change vs negative control was 32.9%.

As to `Cc1ccc(NC(=S)NC(=O)c2sc3ccccc3c2Cl)c(C(=O)O)c1`, the activity change vs negative control was 36.9%.

`Cc1ccc(NC(=S)NC(=O)c2ccc(-c3ccccc3)cc2)cc1`: the activity change vs negative control is 10.9%.

Take `CCCN(CCC)C(=S)NC(=O)c1ccc(Cl)cc1Cl`: the activity change vs negative control is 78%.

With `OC(CNCC(c1ccc(Cl)cc1Cl)c1c[nH]c2ccccc12)c1ccccc1` (stereo not given), the activity change vs negative control was -12% (active).

Take `Cc1nn(CC(=O)Nc2ccc(C(=O)N3CCCC3)cc2)c(=O)c2ccccc12`: the activity change vs negative control was 32.9%.

Take `O=c1c2c3c(sc2[nH]c(=S)n1Cc1ccco1)CCC3`: the activity change vs negative control was 56.4%.

For the molecule `N#C/C(=N/Nc1ccc([N+](=O)[O-])cc1)C(=N)N1CCCCC1`, the activity change vs negative control was 17%.

In the case of `CCOC(=O)c1sc2ncnc(NCc3ccco3)c2c1C`, the activity change vs negative control is 66.3%.

For `O=C(COc1ccccc1)Nc1ccc(F)cc1`, the activity change vs negative control was 0.6%.

Regarding `O=c1ccc(N=Nc2ccccc2)ccc1O`, the activity change vs negative control was 109%.

In the case of `COc1ccccc1NC(=O)C1CCCN1C(=O)NCc1ccccc1` (stereo not given), the activity change vs negative control is -1.2% (active).

For the molecule `Cc1ccc(-c2nc3c(Cl)cc(Cl)cc3c(=O)n2O)cc1`, the activity change vs negative control is 164%.

`Cc1onc(-c2ccccc2)c1C(=O)NC(=S)Nc1sc2c(c1C#N)CCCC2`: the activity change vs negative control was 10.5%.

`Cc1ccccc1NC(=O)C(=O)NNC(=O)COc1ccc2ccccc2c1`: the activity change vs negative control was 48.1%.

For `O=C(N/N=C/c1ccccn1)c1cc(-c2ccc(Br)cc2)nc2ccccc12`, the activity change vs negative control was -4.7% (active).

With `COC(=O)c1ccc(CSc2ncnc3sc(C)c(C)c23)o1`, the activity change vs negative control is 23%.

As for `COCCCn1c(=S)[nH]c2c(sc3ccccc32)c1=O`, the activity change vs negative control was 12.3%.

On to `C=CCSC1=C(C#N)C(c2ccccc2)CC(=O)N1` (stereo not given), for which the activity change vs negative control is -8.8% (active).

As for `O=C1c2ccccc2C(=O)N1c1cccnc1`, the activity change vs negative control is 6.9%.

Take `C=CCn1c(=S)[nH]c2sc3c(c2c1=O)CCCC3`: the activity change vs negative control was 60.7%.

Turning to `CC(=O)OCC1O[C@@H](O[C@@H]2C[C@H]3C(C)(C)[C@H](OC(C)=O)CC[C@]3(C)[C@H]3CC[C@]45C[C@]4(CC[C@H]5[C@@H](C)C[C@@H](O)[C@H](O)C(C)(C)O)[C@@]32C)[C@H](O)[C@@H](O)[C@@H]1O` (stereo not given in full), the activity change vs negative control is 32.4%.

As for `CCOC(=O)C1=NN(C(=O)c2ccc(C)cc2)C(O)(c2ccc(Cl)cc2)C1` (stereo not given), the activity change vs negative control is 110%.

As to `O=C(COc1ccc(Cl)cc1Cl)NC(=S)N1CCCc2ccccc21`, the activity change vs negative control was 0.8%.

For `COC(=O)C1=NN(C(=O)c2cccc(Br)c2)C(O)(c2ccc(Cl)cc2)C1` (stereo not given), the activity change vs negative control is 158%.

As to `CCc1cc2c(=O)n(CCC(C)C)c(=S)[nH]c2s1`, the activity change vs negative control was 83.4%.

Regarding `COc1ccccc1NC(=O)C1CCCN1C(=O)Nc1ccc(F)cc1` (stereo not given), the activity change vs negative control is 1.7%.

For `COc1ccc(-n2nc(C(=O)NCC(=O)NCc3ccc(F)cc3)c3ccccc3c2=O)cc1OC`, the activity change vs negative control is 12.7%.

For `O=C(NC(=S)Nc1ccccc1N1CCCC1)c1ccccc1Br`, the activity change vs negative control was -8.3% (active).

As for `CC1(C)CC2CC(C)(CN2C(=S)NC(=O)c2ccccc2Cl)C1` (stereo not given), the activity change vs negative control is 37.9%.

Take `CC1CCN(C(=S)NC(=O)c2ccc(C(C)(C)C)cc2)CC1`: the activity change vs negative control was 38.5%.

As for `Cc1ccc(C(=O)NC(=S)N(C)C2CCCCC2)cc1`, the activity change vs negative control was 27.3%.

On to `Cc1ccc2cc(CN(CCCN(C)C)C(=S)NCc3ccccc3)c(=O)[nH]c2c1C`, for which the activity change vs negative control was -0.3% (active).

On to `Cc1ccc(/C=N/NC(=O)c2cc(-c3ccncc3)nc3ccccc23)o1`, for which the activity change vs negative control is 2.6%.

For the molecule `O=C(/C=C/Nc1ccc(F)c(F)c1)c1cccs1`, the activity change vs negative control is -2.9% (active).

Take `C=CCn1c(=S)[nH]c2ccc(Br)cc2c1=O`: the activity change vs negative control was 40.2%.

With `O=C(c1ccc(C(F)(F)F)cc1)C1CCCN(C(=O)CCc2ccncc2)C1` (stereo not given), the activity change vs negative control was 4.7%.

Consider `O=C(NC(=S)Nc1cccc(C(F)(F)F)c1)c1csnn1`, for which the activity change vs negative control was 138%.

Regarding `O=c1c2cc(Br)ccc2nc(-c2ccc([N+](=O)[O-])cc2)n1O`, the activity change vs negative control was 66.7%.

Take `S=c1nc(-c2ccc(Br)cc2)[nH]c2ccccc12`: the activity change vs negative control is 122%.

Consider `CCc1nc(C)ccc1OCC(=O)N1CCc2c([nH]c3ccccc23)C1c1ccccn1` (stereo not given), for which the activity change vs negative control was -3.7% (active).

As to `COc1cc(/C=C2/OC(=O)c3cc([N+](=O)[O-])ccc32)cc(OC)c1OC`, the activity change vs negative control is -0.9% (active).

As to `O=C(CCC1CCCC1)NNC(=O)c1cccc(Cl)c1`, the activity change vs negative control is 39.5%.

Take `Cc1ccc(Cn2nnc3c(=O)n(CC(=O)N4CCCc5ccccc54)cnc32)cc1`: the activity change vs negative control is 13%.

`O=C(CN1C(=O)S/C(=C\c2cccs2)C1=O)Nc1ccc(O)c(C(=O)O)c1`: the activity change vs negative control is 7.9%.

For `Cc1nc2ccc(C(=O)O)cc2[nH]1`, the activity change vs negative control was 11.1%.

Consider `COC(=O)c1ccc(C2C(C#N)=C(N)Oc3cc(O)ccc32)cc1` (stereo not given), for which the activity change vs negative control was 12.7%.

With `CCc1ccc(S(=O)(=O)NC(=S)NC2CCCCC2)cc1`, the activity change vs negative control was 83.7%.

Regarding `S=c1[nH]c2cc(Cl)ccc2s1`, the activity change vs negative control is 121%.

As for `COc1cccc(CN(C)CC2CCCN(CCc3ccc(Cl)cc3)C2)c1OC` (stereo not given), the activity change vs negative control is -3.8% (active).

Regarding `Oc1c(Br)cc(Br)cc1CNc1cccc2cccnc12`, the activity change vs negative control is -1.8% (active).
